This passage reports outcome and AC50 results from PubChem BioAssay (EPA / NIEHS).

Test [1] can be described thus: CCTE_Simmons_MITO_inhib_resp_rate: CCTE's HepG2 Seahorse XF Respirometric Screening Assay at Inhibited Respiratory State [full ETC block], Simmons Lab (AID 2284006). The settings on record: actives raise or lower the signal. Put shortly: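 Inhibited respiration was taken as HepG2 oxygen consumption after rotenone/antimycin A, which followed test-compound and FCCP injections. Chemicals were tested at seven final concentrations from 125 nM to 100 uM. Activity was fitted bidirectionally relative to DMSO.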

A short description of test [2]: CCTE_Simmons_MITO_viability: CellTiter-Glo Viability Assessment for CCTE's HepG2 Seahorse XF Respirometric Screening Assay [post-hoc], Simmons Lab (AID 2284007; active means hit-call score of the fitted dose curve at least 0.9, where 1 is the maximum;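 on AC50: cells exposed to chemical for 90 min before the ATP read; actives lower ATP signal relative to DMSO baseline meaning reduced viability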). In a few lines: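 HepG2 cells; test chemical 7 conc. (125 nM–100 uM final) × 90 min; then luminescent ATP detection. DMSO vehicle. Positive control dichlone, 8 conc. from 10 nM to 100 uM final. Loss-of-signal endpoint.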
(Cellular ATP, detected with luciferase, serves as a proxy for viable cell number.)

A short description of test [3]: CCTE_Shafer_MEA_acute_spike_number: CCTE's Neural Acute Assay for Total Number of Spikes, Shafer Lab (AID 2284008).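 On AC50: curve fitted for decrease in spike count so AC50 reflects inhibitors.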 Put shortly: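 Using an adaptive detector set to 8x rms noise, spikes were counted in 40-min windows before and after compound addition (0.03-40 uM) to rat cortical networks at 37 C; the well-level change from baseline was analysed relative to DMSO.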

Test [4] can be described thus: CCTE_Shafer_MEA_acute_firing_rate_mean: CCTE's Neural Acute Assay for Mean Firing Rate, Shafer Lab (AID 2284009).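 Further: analyzed for loss of signal so actives lower firing rate relative to DMSO.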 Put shortly:
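Percent change in well-mean firing rate was derived from extracellular spikes detected at 8x rms noise (300-5000 Hz band-pass) before and after a 40-min compound exposure. Cultures were primary rat cortical neurons, tested at 0.03-40 uM.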

A short description of test [5]: CCTE_Harrill_HTTr_Viability_MCF7: CCTE's 6-hour Cell Viability Assessment for the High-Throughput Transcriptomics (HTTr) Platform, in MCF-7 cells cultured in DMEM + 10% fetal bovine serum, Harrill Lab (AID 2284010). In a few lines: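 Viability measured through PI dye exclusion by high-content imaging at 6 h post-dosing.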
Test [6] is described as follows: CCTE_Harrill_HTTr_Apoptosis_MCF7: CCTE's 6-hour Apoptosis Assessment for the High-Throughput Transcriptomics (HTTr) Platform, in MCF-7 cells cultured in DMEM + 10% fetal bovine serum, Harrill Lab (AID 2284011). Put shortly: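 Apoptosis in MCF-7 cells grown in DMEM with 10% fetal bovine serum was scored after a six hour exposure by high content imaging of caspase-3/7 activation (CellEvent Caspase 3/7 Green), with DMSO serving as negative control and baseline.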

Test [7] in a line: CCTE_Harrill_HTTr_CellCount_MCF7: CCTE's Cell Proliferation Assessment for the High-Throughput Transcriptomics (HTTr) Platform, Harrill Lab (AID 2284012; active means hit-call score of the fitted dose curve at least 0.9, where 1 is the maximum;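 further: count of Hoechst-stained nuclei per well by high-content imaging in MCF-7 cells; cells exposed to compound for six hours; intended direction is loss of nuclei count meaning fewer cells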). Put shortly:
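Nuclei counting (Hoechst, high content imaging) in MCF-7 after a 6 h treatment at eight concentrations. Activity fitted bidirectionally, DMSO as negative control.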

The nature of test [8]: CCTE_Shafer_MEA_acute_burst_number: CCTE's Neural Acute Assay for Single-Electrode Bursts, Shafer Lab (AID 2284013). Put shortly:
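Spontaneous network activity of primary rat cortical neurons was recorded extracellularly on microelectrode arrays at 37 C, with 40-min periods before and during exposure to 0.03-40 uM compound on DIV 13 or 15.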

Test [9] in a line: CCTE_Shafer_MEA_acute_burst_duration_mean: CCTE's Neural Acute Assay for Mean Burst Duration, Shafer Lab (AID 2284014).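 Further: hits are decreases in mean burst duration relative to DMSO controls.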 In a few lines: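 Read-out is the per-well percent change in mean burst duration (first to last spike within a single-electrode burst) between 40-min recordings before and after compound. Cultures were primary rat cortical neurons on MEAs, dosed at 0.03-40 uM on DIV 13 or 15.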

The nature of test [10]: CCTE_Shafer_MEA_acute_per_burst_spike_number_mean: CCTE's Neural Acute Assay for Average Number of Spikes Per Burst, Shafer Lab (AID 2284015).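 Further: hits are decreases in mean spikes per burst versus baseline.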 Put shortly:
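Percent change in mean spikes per single-electrode burst is compared between a 40 min baseline and a 40 min recording with compound (0.03-40 uM). Cultures were rat cortical neurons on MEA plates at DIV 13 or 15, recorded at 37 C, with DMSO as the negative control.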

Test [11] can be described thus: CCTE_Shafer_MEA_acute_interburst_interval_mean: CCTE's Neural Acute Assay for Mean Interburst Interval, Shafer Lab (AID 2284016).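 Further: percent change of mean interburst interval versus each well's own pre-dose baseline; curves fitted for decrease in interburst interval relative to DMSO.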 In a few lines:
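Percent change in mean single-electrode interburst interval was calculated per well from 40 min recordings before and after compound (0.03-40 uM). Recordings were made at 37 C on rat cortical cultures at DIV 13 or 15, with spikes detected at 8x rms threshold.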

The nature of test [12]: CCTE_Shafer_MEA_acute_burst_percentage_mean: CCTE's Neural Acute Assay for Percentage of Spikes in a Burst, Shafer Lab (AID 2284017).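 On AC50: curve fitted for loss of signal so potency reflects decreased burst percentage.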 In a few lines: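 Well-level mean burst percentage from a 40-min recording after compound (0.03-40 uM) expressed as percent change from a 40-min baseline at 37C. Cultures: primary rat cortical neurons on MEA, dosed on DIV 13 or 15; fitted downward relative to DMSO.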

A short description of test [13]: CCTE_Shafer_MEA_acute_burst_percentage_std: CCTE's Neural Acute Assay for Standard Deviation of Burst Percentage, Shafer Lab (AID 2284018).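 Further: fitted in the negative direction so actives lower burst percentage SD.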 Put shortly: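 Value is percent change from baseline in the across-electrode SD of spikes-in-bursts percentage, wells with >/= 10 active electrodes. Acute 40-min exposure to 0.03-40 uM on DIV 13 or 15 rat cortical cultures, recorded at 37 C after 40-min baseline.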

Test [14] can be described thus: CCTE_Shafer_MEA_acute_per_network_burst_spike_number_mean: CCTE's Neural Acute Assay for Average Number of Spikes in a Network Burst, Shafer Lab (AID 2284019).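 On AC50: curve fitted for loss of signal so actives reduce spikes per network burst.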 In a few lines: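 Read-out is mean spike count per network burst, taken as percent change between a 40-min pre-exposure and a 40-min post-exposure recording per well. Rat primary cortical neurons on MEAs at 37 C, DIV 13 or 15; compounds at 0.03-40 uM.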

The nature of test [15]: CCTE_Shafer_MEA_acute_per_network_burst_spike_number_std: CCTE's Neural Acute Assay for Standard Deviation of Number of Spikes in a Network Burst, Shafer Lab (AID 2284020).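 Further: fitted for decrease in spike-number SD versus DMSO so actives lower it.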 In a few lines:
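Spontaneous network activity of primary rat cortical neurons is recorded extracellularly before and after a 40-min compound exposure (0.03-40 uM) at 37 C. The endpoint is the well's percent change in burst spike-number SD.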

The nature of test [16]: CCTE_Shafer_MEA_acute_per_network_burst_electrodes_number_mean: CCTE's Neural Acute Assay for Mean Number of Electrodes in a Network Burst, Shafer Lab (AID 2284021).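 Further: curves fitted for decreases only so hits reduce electrodes per burst.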 Put shortly:
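Percent change from baseline in average electrode count per network burst, rat cortical cultures on 48-well MEAs; 40-min recordings each side of exposure, DIV 13 or 15; threshold 8x rms noise; DMSO as negative control.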

The nature of test [17]: CCTE_Shafer_MEA_acute_network_burst_percentage: CCTE's Neural Acute Assay for Percentage of Network Bursts, Shafer Lab (AID 2284022).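 Further: curves fitted for loss so actives lower network burst percentage.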 Put shortly:
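On DIV 13 or 15, at least three wells of rat cortical neurons per compound are dosed at 0.03-40 uM. Spontaneous firing is detected at 8x rms noise for 40 min before and after dosing at 37 C. The percent change in network-burst spike share is reported.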

Test [18] can be described thus: CCTE_Shafer_MEA_acute_cross_correlation_area: CCTE's Neural Acute Assay for Area of Cross Correlation, Shafer Lab (AID 2284024).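 Further: area under pooled inter-electrode spike cross-correlation near zero lag as percent change from own baseline; curves fitted for loss of cross-correlation area so actives lower synchrony.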 In a few lines:
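Extracellular recordings from cultured rat cortical neurons measure network synchrony as cross-correlation area; each well's post-compound value (0.03-40 uM, 40 min) is compared with its own 40 min baseline to give percent change.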

In test [19] the target is Estrogen receptor (Homo sapiens) (UniProt P03372). As to the kind of experiment: CCTE_Deisenroth_AIME_96WELL_LUC_Active: CCTE's 96-well Estrogen Receptor Transactivation Assay with AIME metabolic competence (ERTA luciferase; metabolism positive), Deisenroth Lab (AID 2284023; active means hit-call score of the fitted dose curve at least 0.9, where 1 is the maximum). Put shortly:
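Chemicals pre-incubated 2 h with alginate-immobilized phenobarbital/beta-naphthoflavone-induced male Sprague Dawley rat liver S9, then medium transferred to VM7Luc4E2 cells for 24 h luciferase read-out. 10-point series 0.002 - 200 uM; fitted relative to 17beta-estradiol.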

For test [20] the target is unchanged. The test can be described thus: CCTE_Deisenroth_AIME_96WELL_LUC_Inactive: CCTE's 96-well Estrogen Receptor Transactivation Assay without AIME metabolic competence (ERTA luciferase; metabolism negative), Deisenroth Lab (AID 2284025; active means hit-call score of the fitted dose curve at least 0.9, where 1 is the maximum). Put shortly: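 VM7Luc4E2 breast cells, luciferase read 24 h after dosing with medium pre-incubated 2 h on alginate-water lids (metabolism negative). 10-point series 0.002–200 uM, single technical replicate, n≥4; fit relative to 17beta-estradiol.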

Results filed as inconclusive are left out. Calls of active or inactive are those of the source. How the source made its calls, unless noted: active means hit-call score of the fitted dose curve at least 0.9, where 1 is the maximum; inactive means score below 0.9.

Usually AC50 stands for the concentration giving half of the maximal activity seen.

Sequence of Estrogen receptor (Homo sapiens) (P03372 whole entry, looked up): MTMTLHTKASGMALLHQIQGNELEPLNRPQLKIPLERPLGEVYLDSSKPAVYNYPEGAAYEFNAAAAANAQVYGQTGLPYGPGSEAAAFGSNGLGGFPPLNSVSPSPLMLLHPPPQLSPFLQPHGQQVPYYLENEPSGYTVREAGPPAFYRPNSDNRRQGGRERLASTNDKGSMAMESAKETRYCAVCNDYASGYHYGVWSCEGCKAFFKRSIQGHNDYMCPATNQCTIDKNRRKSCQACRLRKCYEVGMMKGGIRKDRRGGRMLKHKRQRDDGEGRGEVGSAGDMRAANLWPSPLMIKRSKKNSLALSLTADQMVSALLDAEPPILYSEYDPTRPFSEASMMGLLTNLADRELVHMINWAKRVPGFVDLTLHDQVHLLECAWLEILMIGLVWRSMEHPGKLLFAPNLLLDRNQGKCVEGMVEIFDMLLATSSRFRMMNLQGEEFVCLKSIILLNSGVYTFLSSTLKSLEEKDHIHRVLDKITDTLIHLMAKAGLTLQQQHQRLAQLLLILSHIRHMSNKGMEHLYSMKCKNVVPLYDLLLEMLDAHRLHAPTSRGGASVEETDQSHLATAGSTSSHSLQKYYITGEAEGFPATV

In the case of `NC(=O)c1nc(-c2cccc(-c3cc(F)ccc3OCC(F)(F)C(F)(F)F)c2)n[nH]1`, the result in test [1], in test [2], in [5], in test [6], in [7] and in test [9] was inactive. Also, the outcome in [11], in test [16], in test [17] and in [18] was inactive. For the same compound, the AC50 was 0.648 µM (active) in [3]; 0.649 µM (active) in test [4]; 0.446 µM (active) in test [8]; 4.11 µM (active) in test [10]; 7.48 µM (active) in test [12]; 2.16 µM (active) in test [13]. For the same compound, the half-maximal activity concentration (AC50) in [14] was 160 nM (active); in test [15], 37.4 µM (active).

As to `O=C(O)c1ccccc1-n1cc(C(=O)O)c(=O)c2cc(Nc3c(F)cc(F)cc3Cl)c(Cl)cc21`, the outcome in test [3], in [4], in [5], in [6], in test [7] and in [8] was inactive. In addition, the call in test [9], in test [11], in test [12], in test [13], in [14] and in test [15] was inactive. Besides, the compound was called inactive in test [16], in test [17] and in test [18]. Moreover, the AC50 in [10] is 20 µM (active).

As for `CC(C)(C)c1csc(-c2cc3cc(OCc4ccccc4CC(=O)O)ccc3o2)n1`, the AC50 in test [1] was 4.67 µM (active); in test [2] it was 50 µM (active). For the same compound, the result in test [5] and in test [6] was inactive.

On to `OC12N=C(c3ccccc3)SC1Cc1cc(Cl)ccc12` (configuration not stated), for which the outcome in test [1], in [2], in [5], in test [6], in test [7] and in test [10] was inactive. Also, the compound was classed as inactive in test [14], in test [15], in test [17] and in test [18]. The AC50 in test [3] is 6.83 µM (active); in test [4], 6.86 µM (active); in test [8], 6.49 µM (active); in test [9] it was 20 µM (active); in test [11] it was 6.48 µM (active); in test [12], 32.6 µM (active). Besides, the results for the AC50 in test [13] and in test [16] were 30.7 µM (active) and 32.5 µM (active), respectively.

`c1ccc2ccccc2c1`: the outcome in [5], in [6], in test [19] and in [20] was inactive.

Consider `COc1ccc2cc(S(=O)(=O)N[C@H](CC(=O)N[C@H](Cc3ccc(CN4[C@H](C)CCC[C@@H]4C)cc3)C(=O)N(C)C(C)C)c3ccc4c(c3)OCO4)ccc2c1`, for which the outcome in test [5], in test [6] and in [7] was inactive.

For the compound `CCOC(=O)O[C@H](C)OC(=O)c1ccc2c(c1)cc(C(=O)NC1CCN(C(C)C)CC1)n2Cc1cc(-c2ccc(Cl)s2)on1`, the AC50 in test [5] is 76.7 µM (active); in [6], 72.2 µM (active). In addition, in test [7], the compound was classed as inactive.

`CCCCCCCC[Si](OCC)(OCC)OCC`: the result in [5], in test [6] and in test [7] was inactive.

For the compound `Cc1ccc2oc(CN(Cc3ccccc3)C(=O)Nc3c(F)cc(F)cc3F)c(-c3ccc(Cl)cc3)c2c1`, the outcome in test [5], in test [6] and in test [7] was inactive.
